Results taken from PubChem BioAssay AID720513 (Broad Institute, 2013).
About 480 (23%) of roughly 2,100 compounds were called active. Not shown: some 5% with an inconclusive outcome.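 The calls were made as follows: active = fitted curve reaches 40% activation at or below the top valid concentration, in every replicate test; inconclusive = replicate tests disagree on the call; inactive = the rest, including activity in the opposite direction.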 A selection follows. Potency and affinity values are given separately.

Test: activators raising PGC1a acetylation in cells, dose response, cell-based, cherry-picked samples, set 6 (AID 720513);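 also: cells made to overexpress flag tagged PGC1a plus GCN5 acetyltransferase by viral infection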
Conditions: U2OS PGC1a acetylation AlphaLISA, overnight, 0 = neutral, -100 = inhibitor control; series mostly up to 19.5 µM; activation (acetylation increase): at the top concentration

Activation (acetylation increase), inactive:
O=C(NNS(=O)(=O)c1ccc(F)cc1)c1ccc(S(=O)(=O)N2CCCCC2)cc1 13%, N#CC1(NC(=O)Cn2ncc(Cl)c(Cl)c2=O)CCCCC1 -74.9%, C#CCN(C[C@@H]1[C@@H](OC(=O)NCCCCCC)[C@@H](OC(=O)NCCCCCC)Cn2c(=O)ccc(=O)n21)S(=O)(=O)c1ccc(C)cc1 -98.2%, CO[C@H]1CN(C)C(=O)c2ccc(NS(=O)(=O)c3ccccc3)cc2OC[C@H](C)N(C(=O)NC(C)C)C[C@@H]1C 3.86% [at 21 µM], CCN(CC)c1ccc(S(=O)(=O)N2CCOCC2)cc1NC(=O)Cn1nc(C)c([N+](=O)[O-])c1C -32.7%, O=C(Cn1cc(C(F)(F)F)ccc1=O)Nc1cc(S(=O)(=O)N2CCOCC2)ccc1Cl 6.03%, O=C(Nc1cc(S(=O)(=O)N2CCOCC2)ccc1Cl)c1cc([N+](=O)[O-])ccc1Cl -92.3%, CCN(CC)S(=O)(=O)c1ccc(C(=O)Nc2cc(S(=O)(=O)N3CCOCC3)ccc2O)cc1 19.8%, Cc1nn(CCCC(=O)O)c(C)c1[N+](=O)[O-] -1.68%, CCC(=O)NC1(Cc2ccc(O)cc2)CCCCC1 6.88%, COCCNC(=O)CN(C(=O)CCC(=O)Nc1ccccn1)c1ccc(OC)cc1 -17.2%, CCN(CC)CCNc1ccc(C)c2sc3ccc(O)cc3c(=O)c12 12.6% [at 5 µM], Cc1cccc(CCN(CC(=O)NC(C)(C)C)C(=O)c2csnn2)c1 -48.8%, COc1ccc(S(=O)(=O)N(C)C[C@@H]2Oc3cc(C#CC4CC4)ccc3S(=O)(=O)N([C@H](C)CO)C[C@H]2C)cc1 18.8%, Cc1ccc(S(=O)(=O)N(C)C[C@@H]2Oc3cc(C#Cc4ccncc4)ccc3S(=O)(=O)N([C@@H](C)CO)C[C@H]2C)cc1 -83.9%, C[C@H]1CN([C@@H](C)CO)S(=O)(=O)c2ccc(C3=CCCC3)cc2O[C@@H]1CN(C)C 28.7%, Cc1ccc(S(=O)(=O)N(C)C[C@H]2Oc3cc(C#Cc4ccncc4)ccc3S(=O)(=O)N([C@H](C)CO)C[C@H]2C)cc1 -84%, Cc1ccc(S(=O)(=O)N(C)C[C@@H]2Oc3cc(C#Cc4ccncc4)ccc3S(=O)(=O)N([C@H](C)CO)C[C@H]2C)cc1 -91.5%, C[C@@H]1CN([C@@H](C)CO)S(=O)(=O)c2ccc(C3=CCCCC3)cc2O[C@H]1CN(C)C 13%, COc1ccc(S(=O)(=O)N(Cc2cc3ccc(OC)cc3[nH]c2=O)CC2COCCO2)cc1 (stereo not drawn) 4.54%, Cn1c2c(c(=O)n(C)c1=O)C(c1cccc(F)c1)C(C#N)=C(N)O2 (stereo not drawn) 20.1%, Cc1ccc(S(=O)(=O)N(C)C[C@H]2Oc3ccc(NC(=O)CCC(F)(F)F)cc3C(=O)N([C@H](C)CO)C[C@@H]2C)cc1 12.5%, CCOC(=O)c1ccc(N2C(=O)CC(N3CCC(O)(c4ccc(Br)cc4)CC3)C2=O)cc1 (stereo not drawn) 25.2% [at 10 µM], Cn1ncc2c(O/N=C(\N)c3ccc(C(F)(F)F)cc3)ncnc21 -61.7%, CCOC(=O)CSc1nc2cc3c(cc2cc1C#N)OCCO3 6.89%, CC(C)OC(=O)CSc1nc2cccnc2n1-c1ccc(F)cc1 -7.32%, O=C(/C=C/c1ccc(F)cc1)NNC(=O)CCN1CCN(Cc2ccccc2)CC1 4.09%, Cc1[nH]c(=O)c(C(=O)/C=C/c2ccccc2)c2c1CCCC2 -103%, CC(=O)N1CCN(C(C)=O)C1c1ccccc1 -5.86%, O=S(=O)(Nc1ccccn1)c1ccc(-n2cccn2)cc1 9.09%, CC1CCN(C(=O)COC(=O)c2ccc(Br)o2)CC1 35.8%, COc1ccc(OC)c(CNS(=O)(=O)c2cc(-c3cc(C)no3)ccc2OC)c1 40.3%, CCOc1ccc(S(=O)(=O)N(C)c2ccc(OCC(=O)N3c4ccc(C)cc4C4CN(C)CCC43)cc2)cc1 (stereo not drawn) -9.14%, CN(C[C@H]1N[C@@H](CO)[C@@H]1c1ccc(C2=CCCC2)cc1)C(=O)c1ccc(F)cc1 -85.2%, CN1OC[C@@H]2CN(S(=O)(=O)c3cccc4ccccc34)[C@H](c3ccc(N4CCCCC4)cc3)C[C@@H]21 30.2%, CC(C)CC(OC(=O)c1cccs1)C(=O)NCc1ccco1 (stereo not drawn) 12.3%, Cc1cc(C)nc(N2CCC(C(=O)NCc3ccco3)CC2)n1 10.2%, Cc1ccc(C)n1-c1ccc(-c2nnco2)cc1 5.89%, COc1ccc2c3c([nH]c2c1)[C@@H](CO)N(C(=O)c1ccccc1)CC31CCN(S(=O)(=O)c2cccs2)CC1 -4.29%, COc1ccc2c3c(n(C)c2c1)[C@H](CO)NCC31CCN(Cc2cc(-c3ccccc3)on2)CC1 -102%, CCN(CC)Cc1c(O)ccc2c([N+](=O)[O-])c(C)n(-c3ccc(OC)cc3)c12 -12.3%, CCOC(=O)CN1C(=O)C(Sc2n[nH]c(-c3ccc(C)cc3)n2)CCc2ccccc21 (stereo not drawn) 3.64%, O=C1c2ccc(-c3ccc4c(c3)C(=O)N(CCCO)C4=O)cc2C(=O)N1CCCO 17.2%, CNC[C@H]1Oc2ncc(C#CC3CCCCC3)cc2C(=O)N([C@H](C)CO)C[C@H]1C 10.7%, O=C(Cn1cnc2c(nnn2Cc2ccc(Cl)cc2)c1=O)c1ccccc1 -24.2%, COc1cccc(OCc2nnc(SCC(=O)OCc3ccccc3)o2)c1 26.1%, COc1ccc(CN(C)C[C@@H]2Oc3ccc(NS(=O)(=O)c4c(C)noc4C)cc3C(=O)N([C@H](C)CO)C[C@H]2C)cc1 11.3% [at 21 µM], Cc1cc(C)cc(N(CC(=O)Nc2c(C)n(C)n(-c3ccccc3)c2=O)S(C)(=O)=O)c1 -1.04%, C[C@@H]1CN([C@H](C)CO)C(=O)CCCn2nncc2CO[C@H]1CN(C)S(=O)(=O)c1cn(C)cn1 -7.5%, CN(Cc1ccccc1)C(=O)c1ccc2c(c1)NC(=O)C(N1CCOCC1)S2 (stereo not drawn) -37.4%, CCCOc1ccccc1C1C(C(=O)OC)=CN(C(C)C)C=C1C(=O)OC 8.53%, CN(c1cccc(NS(=O)(=O)c2cccs2)c1)S(C)(=O)=O 30.2%, CC(=O)c1ccccc1-c1csc2ncnc(Sc3nnnn3C)c12 16.2% [at 10 µM], CCn1c(CNc2ccc(C)cc2)nnc1SCC(N)=O 4.47%, Cc1[nH]nc2ncc(C(=O)c3ccccc3O)cc12 -21.6%, Cn1c(SCc2ccon2)nc2ccccc2c1=O -6.71%, CNC[C@@H]1OCCCC[C@H](C)Oc2ccc(NS(=O)(=O)c3cccs3)cc2C(=O)N([C@H](C)CO)C[C@@H]1C 0.588%, Cc1noc(C)c1NC(=O)N(C)C[C@@H]1OCCCC[C@@H](C)Oc2ccc(N(C)C)cc2C(=O)N([C@@H](C)CO)C[C@H]1C -4.29%, COc1ccc(C(=C(CC(=O)O)C(=O)OC(C)(C)C)c2cc(OC)c(OC)c(OC)c2)cc1OC -5.87%, CCCOc1ccc(/C=C/C(=O)O)cc1OC 5.41%, CN(C)C(=O)C[C@H]1CC[C@H](NC(=O)C2CCC2)[C@@H](CO)O1 15.4%, COc1ccc2cc3c(N)nn(C(=O)c4ccccc4Cl)c3nc2c1 -23.1%, COc1ccc(NCc2nnc(SCC(=O)Nc3cc(C)cc(C)c3)o2)cc1 21.1%, CCc1c(C)nc(SCC(=O)Nc2ccc3c(c2)OCCO3)[nH]c1=O -2.04%, CCN1C(=O)c2cccc3c(S(=O)(=O)Nc4ccccn4)ccc1c23 17.1%, Cc1ccc(O)c(NC(=O)c2ccc3c(c2)C(=O)N(CC(C)C)C3=O)c1 4.64%, CCN1CCN(C(=O)c2c(-c3c(F)cccc3Cl)noc2C)CC1 -1.69%, C[C@H](CO)N1C[C@H](C)[C@H](CN(C)C(=O)NC2CCCCC2)Oc2cc(C#Cc3ccc(F)cc3)ccc2S1(=O)=O -65.8%, Nc1ccccc1-c1ccn[nH]1 0.587%, CC1=NN(C(=O)c2ccc(C)cc2)C(O)(C(F)(F)OC(F)(F)F)C1 (stereo not drawn) 11.7%, O=C(c1ccco1)N1N=C(c2ccc(Cl)cc2)CC1(O)C(F)(F)F (stereo not drawn) -31.7%, COc1ccc(C(C)(O)c2nc(-c3cccc(O)c3)cs2)cc1 (stereo not drawn) -1.9%, COc1ccc(-c2ccc(CCC(=O)O)n2NC(=O)c2ccc(C(C)(C)C)cc2)cc1 -0.816%, O=C(Nc1ccc(F)cc1)N[C@H]1C=C[C@H](CC(=O)N2CCCCC2)O[C@H]1CO 26.6%, COc1cccc(-c2cc(C(=O)NCCCn3ccnc3)no2)c1 33.2%, CCSc1ccccc1C(=O)NCCCn1ccnc1 5.32%, Cc1ccccc1-c1nc(C(=O)NCC2CCCO2)cc2c1[nH]c1ccccc12 (stereo not drawn) -55.2%, C[C@@H]1CN([C@@H](C)CO)S(=O)(=O)c2ccc(-c3ccc(F)cc3)cc2O[C@H]1CN(C)C(=O)C1CCCCC1 -61.4%, C#CCN(C[C@@H]1[C@@H](OC(=O)NC2CCCC2)[C@@H](OC(=O)NC2CCCC2)Cn2c(=O)ccc(=O)n21)S(=O)(=O)c1ccc(C)cc1 -92%, O=C1N(Cc2ccccc2)Cc2ccccc2[C@@H]2OC(c3ccc(OCCCO)cc3)=N[C@]12Cc1ccccc1 1.25%, CCCC#Cc1ccc2c(c1)O[C@@H](CN(C)C(=O)C1CC1)[C@@H](C)CN([C@@H](C)CO)S2(=O)=O 3.55%, COC(c1ccccc1)c1nnc(CCC(=O)N(C)C(C2CC2)C2CC2)o1 (stereo not drawn) -12.5%, COCC(=O)NCc1nc2ccccc2n1Cc1ccccc1F -16.1% [at 10 µM], COCCNC(=O)C(c1ccc(F)cc1)N(Cc1ccco1)C(=O)CCC(=O)Nc1nccs1 (stereo not drawn) 6.62%, COc1ccc2cc3cc(C(=O)NCc4cccs4)oc3nc2c1 -4.04%, CCCCn1nc(NC(=O)c2cccs2)c2cc3ccccc3nc21 54.1%, CN(C)c1ccc(C(=O)NC2(N3CCC3=O)CCCC2)cc1 29%, CCOC(=O)N1CCN(C(=O)c2cc(Cl)c(Cl)cc2C(=O)O)CC1 -24.4%, Clc1ccc(CSc2nnc(-c3cccnc3)n2Cc2ccco2)c(Cl)c1 38.7%, CCOC(=O)C1=C(C)N=c2s/c(=C\c3cccc(OCC(=O)O)c3)c(=O)n2C1c1ccccc1OC (stereo not drawn) 22.3%, C[C@H]1CN([C@@H](C)CO)C(=O)c2cccc(NC(=O)C3CCCCC3)c2O[C@H]1CN(C)Cc1ccc(C(=O)Nc2ccccc2N)cc1 264% [at 10 µM], C[C@@H]1CN([C@H](C)CO)C(=O)c2cc(NC(=O)Cc3ccccc3)ccc2O[C@@H]1CN(C)Cc1ccncc1 -2.98%, Cc1noc(C)c1S(=O)(=O)Nc1cccc2c1O[C@@H](CN(C)Cc1ccncc1)[C@@H](C)CN([C@@H](C)CO)C2=O -8.63%, Cc1noc(C)c1NC(=O)Nc1cccc2c1O[C@H](CN(C)Cc1ccc(Oc3ccccc3)cc1)[C@H](C)CN([C@@H](C)CO)C2=O -33.3%, COc1ccc(CN(C)C[C@H]2Oc3c(NC(=O)CCCCCC(=O)Nc4ccccc4N)cccc3C(=O)N([C@H](C)CO)C[C@@H]2C)cc1 9.2% [at 21 µM], C[C@H](CO)N1C[C@H](C)[C@H](CN(C)Cc2ccc(C(=O)Nc3ccccc3N)cc2)Oc2c(NC(=O)c3cnccn3)cccc2C1=O -22.5%, C[C@@H]1CN([C@H](C)CO)C(=O)c2cc(NS(=O)(=O)c3ccc(F)cc3)ccc2O[C@H]1CN(C)Cc1ccc(C(F)(F)F)cc1 13.5%, C[C@H](CO)N1C[C@H](C)[C@@H](CN(C)Cc2ccc(C(F)(F)F)cc2)Oc2ccc(NS(=O)(=O)c3ccc(F)cc3)cc2C1=O 8.36% [at 21 µM]
